{"source": "PubChem BioAssay (NCI)", "note": "This is part of a sample that, as a whole, favours compounds with a hit. Of some 83,000 tested, about 20% had one in any assay.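 How to read the values: 0–100, growth inhibition (40 = 60% inhibited); 0, no net growth; -100 to 0, cell death (-40 = 40% of starting cells died; -100 = all dead).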 Values without a mark were called inactive. The source made the active and inactive calls. The calls were made as follows: active = growth percent below 10; inactive = the rest."}
{"test_system": "LOX IMVI melanoma", "assay": "NCI-60 one-dose screen, 48 h (100 = growth as untreated, 0 = no growth, -100 = all killed)", "settings": "10 µM unless noted"}
{"smiles": "COC(=O)c1oc2c(C(=O)/C=C/c3ccc(OC)cc3)c(OCCN3CCOCC3)ccc2c1C", "growth": "-85.3% (active)"}
{"smiles": "CN(C)c1ccc(/C=N/n2c(-c3cc(F)c(Cl)cc3Cl)nn(CN3CCOCC3)c2=S)cc1", "growth": "96.1%"}
{"smiles": "CS(=O)(=O)OCC(COS(C)(=O)=O)C(c1ccccc1)c1ccccc1", "growth": "99.7%"}
{"smiles": "Nc1ncnc2c1c(C(F)(F)F)cn2[C@@H]1O[C@H](CO)[C@@H](O)[C@H]1O", "growth": "6.25% (active)"}
{"smiles": "Cc1nccc2c3ccc(OCc4cn(Cc5ccc(Br)cc5)nn4)cc3n(CCCc3ccccc3)c12", "growth": "93.3%"}
{"smiles": "[2H]c1nc(Nc2ncc(F)c(-c3cc(F)c4nc(C)n(C(C)C)c4c3)n2)c([2H])c([2H])c1CN1CCN(CC)CC1", "growth": "37%"}
{"smiles": "COc1cc(/C=C2/Oc3cc4occc4c(OC)c3C2=O)ccc1OCC(=O)Nc1ccncc1", "growth": "99.5%"}
{"smiles": "COc1ccc2c(c1)OC(N)=C(C#N)C2c1ccc(F)cc1", "note": "(stereo not given)", "growth": "39.1%"}
{"smiles": "CCCCCCCCCCCCCCCCNc1ccccc1", "growth": "101%"}
{"smiles": "O=C(Nc1ccc(-n2ccc3c(NC(=O)c4ccccc4)ncnc32)cc1)c1cccc(C(F)(F)F)c1", "growth": "3.47% (active)"}
{"smiles": "COc1ccc(/C(Cl)=N/N=C(\\Cl)c2cc(OC)c(OC)c(OC)c2)cc1OC(C)=O", "growth": "96.7%"}
{"smiles": "O=C1C(Cl)=C(Nc2ccccc2)C(=O)C(Cl)=C1Nc1ccccc1", "growth": "96.9%"}
{"smiles": "O=C(Nc1ccc(-n2cc(-c3ccncc3)c(-c3ccc(O)c(Cl)c3)n2)cc1)c1cc(C(F)(F)F)cc(C(F)(F)F)c1", "growth": "42.4%"}
{"smiles": "CCn1c(C)nc([N+](=O)[O-])c1Sc1nc(N)nc2nc[nH]c12", "growth": "7.51% (active)"}
{"smiles": "Cc1cn(C2CC(N=[N+]=[N-])C(COP(=O)(O)OP(=O)(O)OP(=O)(O)O)O2)c(=O)[nH]c1=O", "note": "(stereo not given)", "growth": "101%"}
{"smiles": "COc1cc(/C=C\\c2cc(/C=C\\c3ccc(O)c(OC)c3)n(C(=O)CNc3ccccc3OC)n2)ccc1O", "growth": "40.2%"}
{"smiles": "COc1ccc(Cl)cc1NC(=O)c1cc2c([nH]1)-c1nc(NC(=O)C(C)C)sc1CC2", "growth": "95%"}
{"smiles": "O=C(/C=C/c1ccco1)c1cccc(Nc2nc(Nc3ccccc3)nc(Nc3ccccc3)n2)c1", "growth": "83.5%"}
{"smiles": "O=C(Nc1ccc(-n2ccc3c(NC(=O)c4ccccc4)ncnc32)cc1)Nc1ccc(Cl)c(C(F)(F)F)c1", "growth": "2.99% (active)"}
{"smiles": "CN(C)CCCOc1c(Br)cc(/C=C/C(=O)N(C)CCc2cc(Br)c(OCCCN(C)C)c(Br)c2)cc1Br", "growth": "-23.1% (active)"}
{"smiles": "C=C(C)[C@@H]1C/C=C(\\COC(=O)[C@H](OC(C)=O)C(NC(=O)c2ccccc2)c2ccccc2)CC[C@H]2O[C@]2(C)CC/C=C(\\C)CC1", "note": "(stereo not given in full)", "growth": "72.9% [5 µM]"}
{"smiles": "COc1ccc(Cl)cc1NC(=O)c1cc2c([nH]1)-c1nc(NC(=O)C(C)(C)C)sc1CC2", "growth": "53.4%"}
{"smiles": "CC1CCC(C(C)C)C(NN)C1", "note": "(stereo not given)", "growth": "103%"}
{"smiles": "Cl[C@@H]1CCO[C@H](c2cc3ccccc3c3ccccc23)C1", "growth": "97.6%"}
{"smiles": "C[C@]12CC[C@@H]3c4ccc(O)c(N)c4CC[C@H]3[C@@H]1CC[C@@H]2O", "growth": "96.7%"}
{"smiles": "COc1ccc(/C=C/C(=O)c2ccc(-n3cc(CN4CCN(c5cc6c(cc5F)c(=O)c(C(=O)O)cn6C5CC5)CC4)nn3)cc2)cc1OC", "growth": "-1.51% (active)"}
{"smiles": "COc1ccc(-c2nn(-c3ccc(NC(=O)c4ccc(Cl)c(C(F)(F)F)c4)cc3)cc2-c2ccncc2)cc1Cl", "growth": "-63.9% (active)"}
{"smiles": "O=C(O)c1cc2ccccc2cc1Nc1ccccc1", "growth": "91.8%"}
{"smiles": "COc1ccc(Cn2cc3c(c2-c2cc(OC)c(OC)c(OC)c2)CCc2c(CO)noc2-3)cc1", "growth": "30.6%"}
{"smiles": "COc1cc(C(=O)N2CCN(C(=O)c3cc(OC)c(OCc4ccccc4)cc3N)CC2)c(N)cc1OCc1ccccc1", "growth": "108%"}
{"smiles": "Nc1ccc(S(=O)(=O)Nc2ccnn2-c2ccccc2)cc1", "growth": "93.2%"}
{"smiles": "COc1ccc(-c2nnc(SCC(=O)Nc3ccc(C(=O)/C=C/c4ccccc4)cc3)o2)cc1OC", "growth": "85.9%"}
{"smiles": "CCC(N)(C(=O)O)c1ccc(F)cc1", "note": "(stereo not given)", "growth": "96%"}
{"smiles": "COc1ccc(-c2c(C#N)cnc(N)c2-c2nc3cc(C)c(C)cc3[nH]2)cc1", "growth": "59.6%"}
{"smiles": "CC(C)(C)NCC(O)COc1c(Br)c(Br)c(Br)c2c1OC(C)(C)C2", "note": "(stereo not given)", "growth": "-90.9% (active)"}
